According to PubChem BioAssay AID2672 (National Center for Advancing Translational Sciences (NCATS), 2010):
Records with an inconclusive call do not appear. A call without a number means that no potency is given here. Active and inactive are the calls of the source. Calls come from the whole dose curve; as a rule, active = well fitted curve in the direction sought with a large enough effect; inconclusive = small, poorly fitted or top-dose-only effect, or another doubt; inactive = no such curve, though single readings can be large or run the other way.

Assay: qHTS Assay Multiplex Screening to Identify Dual Action Probes in a Cell Model of Huntington: Cytoprotection in HTT Q25 expressing cells (ATP)
Conditions: PC12 HTT-Q25 inducible, ATP luminescence, 40 h; series mostly up to 46.1 µM
Source text: NIH Chemical Genomics Center [NCGC] NIH Molecular Libraries Probe Production centers Network [MLPCN] MLPCN Grant: MH084839-01A1 Assay Submitter (PI): Wei Zheng NCGC Assay Overview: Huntington's disease is a neurodegenerative disorder caused by a trinucleotide repeat expansion in Exon 1 of the Huntingtin gene. The CAG trinucleotide encodes glutamine and polyglutamine expansions cause cell death in selective areas of the brain. Huntington polyglutamine repeats have the tendency to form aggregates which are observable in later stages of the disease. The exact nature of the aggregates, whether toxic, protective, or insignificant, is unclear. A stable PC12 cell line containing a gene fusion of Exon 1 of the Huntingtin gene linked to GFP under the control of the inducible ecdysone promoter were used as the cell-based model of Huntington Disease for high throughput screening. Exon 1 of the Huntingtin gene contained an expansion of 103 polyglutamines (Q103) which, when expressed, caused cell death and distinct, bright GFP aggregates. The amount of cell death and the size and intensity of GFP aggregates increased over time and induction level. The cell death were quantified with a measurement of ATP content in the cells. A maximal 40-50% of cell death was observed when the Huntington gene was induced in this cell line. We optimized this assay in a homogeneous 1536 well format. A quantitative high throughput screen (qHTS) was conducted on the PC12 cells which were induced to express the toxic fusion construct. Small molecules which prevented cell death were identified by using a luminescent ATP quantification method (Perkin Elmer's ATPlite). To characterize compound effects on a different form of the HTT protein, PC12 cells stably containing a construct with an ecdysone inducible promoter expressing GFP fused to the exon 1 of HTTQ25 (Huntington protein which containing a 25 ployglutamine expansion) were used. Less cytoxicity occurs upon induction of HTTQ25.
PC12 cells stably containing a construct with an ecdysone inducible promoter expressing GFP fused to the exon 1 of HTTQ25 (Huntington protein which containing a 25 ployglutamine expansion) were used. NCGC Assay Protocol Summary: Sequence, Parameter, Description 1, Reagent, 5 uL 1500 cells/well 1536 TC treated White clear bottom plate 2, Compound, 23 nL Tebufenozide inducer (100 nM final) to all columns 3, Compound, 23 nL 40 uM to 0.5 nM Libraries 4, Time, 40 hours at 37C 5, Reagent, 5 ul ATPLite cell death assay reagent 6, Detector, 4 sec integration with a Viewlux Luminescent Media consisted of phenol red free DMEM + 5% equine serum (Hyclone # SH30072.03 ), 5% supplemented Bovine Calf Serum (Hyclone # SH30074.03 ), 1x pen/strep, no G418

Row | Compound | Potency
1 | Cn1nnnc1Sc1ncnc2scc(-c3ccccc3)c12 | inactive
2 | Cn1nnnc1Sc1ncnc2scc(-c3ccc([N+](=O)[O-])cc3)c12 | inactive
3 | CC(=O)c1ccccc1-c1csc2ncnc(Sc3nnnn3C)c12 | inactive
4 | Cn1nnnc1Sc1ncnc2scc(-c3cccc(C(F)(F)F)c3)c12 | inactive
5 | Cn1nnnc1Sc1ncnc2scc(-c3ccc(C(F)(F)F)cc3)c12 | inactive
6 | Cn1nnnc1Sc1ncnc2scc(-c3ccc(Br)cc3)c12 | inactive
7 | CC(=O)c1ccc(-c2csc3ncnc(Sc4nnnn4C)c23)cc1 | inactive
8 | Cn1nnnc1Sc1ncnc2scc(-c3ccc(Cl)cc3)c12 | inactive
9 | Cn1nnnc1Sc1ncnc2scc(-c3ccc(-c4ccccc4)cc3)c12 | inactive
10 | Cn1nnnc1Sc1ncnc2scc(-c3cccc(Cl)c3)c12 | inactive
11 | Cn1nnnc1Sc1ncnc2scc(-c3ccccc3C(F)(F)F)c12 | inactive
12 | Cc1cccc(-c2csc3ncnc(Sc4nnnn4C)c23)c1 | inactive
13 | Cn1nnnc1Sc1ncnc2scc(-c3cccc(F)c3)c12 | inactive
14 | Cn1nnnc1Sc1ncnc2scc(-c3cccs3)c12 | inactive
15 | COc1ccc(-c2csc3ncnc(Sc4nnnn4C)c23)cc1 | inactive
16 | Cn1nnnc1Sc1ncnc2scc(-c3cccc4c3sc3ccccc34)c12 | inactive
17 | Cn1nnnc1Sc1ncnc2scc(-c3cccc(N)c3)c12 | inactive
18 | Cn1nnnc1Sc1ncnc2scc(-c3ccsc3)c12 | 10 µM (active)
19 | Cn1nnnc1Sc1ncnc2scc(-c3ccc(N)cc3)c12 | inactive
20 | Cc1ccccc1-c1csc2ncnc(Sc3nnnn3C)c12 | inactive
21 | Cn1nnnc1Sc1ncnc2scc(-c3ccccc3[N+](=O)[O-])c12 | inactive
22 | COc1cccc(-c2csc3ncnc(Sc4nnnn4C)c23)c1 | 31.6 µM (active)
23 | Cn1nnnc1Sc1ncnc2scc(-c3ccccc3Br)c12 | inactive
24 | Cn1nnnc1Sc1ncnc2scc(-c3cccc(C#N)c3)c12 | inactive
25 | COc1ccccc1-c1csc2ncnc(Sc3nnnn3C)c12 | inactive
26 | Cn1nnnc1Sc1ncnc2scc(-c3ccc(C(=O)OC(C)(C)C)cc3)c12 | inactive
27 | Cn1nnnc1Sc1ncnc2scc(-c3cc4ccccc4o3)c12 | inactive
28 | Cn1nnnc1Sc1ncnc2scc(-c3cccc(Br)c3)c12 | inactive
29 | Cn1nnnc1Sc1ncnc2scc(-c3ccc(F)cc3)c12 | inactive
30 | Cn1nnnc1Sc1ncnc2scc(-c3ccc(S(C)(=O)=O)cc3)c12 | inactive
